Several values for one entry are separate records, joined by “and”; a condition that tells them apart may be missing. Identical values can stand only once. The whole screen tested about 5,500 compounds, of which about 2,000 (36%) were called active. Roughly 18% stayed inconclusive and do not appear here. No stated cut-off is given here; in the data, active means normalized growth mostly below about 0.91 (no sharp cut-off); inconclusive means no clear call, values can overlap the other calls; inactive means mostly above about 0.92. Some of the results follow.
Experiment: chemical genetic growth profiling, strain panel (AID 1159580);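 further: tested at 20 µM; growth read once vehicle control cultures reached saturation at 30 °C; 1 = growth at the plate median or of vehicle wells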
Details: S. cerevisiae deletion strains, growth OD

Measured: normalized growth

C#C[C@]1(O)CCC2C3CCc4cc(O)ccc4C3CC[C@@]21C (some centres not stated)
active: locus YBR009C, strain hhf1, stronger effect = lower value 0.894 | locus YDL035C, strain GPR1, stronger effect = lower value 0.853 | locus YDR137W, strain rgp1, stronger effect = lower value 0.738 | locus YDR195W, strain ref2 1.25 [resistant] | locus YDR392W, strain spt3, stronger effect = lower value 0.617 | locus YGL078C, strain dbp3, stronger effect = lower value 0.904 | locus YGR252W, strain gcn5, stronger effect = lower value 0.653 | locus YHR013C, strain ard1, stronger effect = lower value 1.17 [resistant]
inactive: locus YAL013W, strain DEP1, stronger effect = lower value 1 | locus YAL021C, strain ccr4, stronger effect = lower value 1.06 | locus YAL026C, strain drs2, stronger effect = lower value 0.951 | locus YAL030W, strain snc1, stronger effect = lower value 1.02 | locus YBL061C, strain skt5, stronger effect = lower value 0.998 | locus YBR021W, strain FUR4, stronger effect = lower value 0.94 | locus YBR023C, strain chs3, stronger effect = lower value 0.996 | locus YBR171W, strain sec66, stronger effect = lower value 1.02 | locus YBR229C, strain ROT2, stronger effect = lower value 1.02 | locus YBR231C, strain swc5, stronger effect = lower value 1 | locus YBR279W, strain paf1, stronger effect = lower value 1 | locus YCL011C, strain gbp2, stronger effect = lower value 1.01 | locus YCL016C, strain dcc1, stronger effect = lower value 0.988 | locus YCL029C, strain bik1, stronger effect = lower value 0.942 | locus YCL061C, strain MRC1, stronger effect = lower value 0.968 | locus YCL069W, strain vba3, stronger effect = lower value 1.02 | locus YCR088W, strain abp1, stronger effect = lower value 1.02 | locus YDL005C, strain med2, stronger effect = lower value 1.04 | locus YDL040C, strain nat1, stronger effect = lower value 1.03 | locus YDL074C, strain BRE1, stronger effect = lower value 0.833 | locus YDL101C, strain DUN1, stronger effect = lower value 0.989 | locus YDL185W, strain tfp1, stronger effect = lower value 1.02 | locus YDL192W, strain arf1, stronger effect = lower value 1.01 | locus YDR001C, strain nth1, stronger effect = lower value 1.04 | locus YDR069C, strain doa4, stronger effect = lower value 0.991 | locus YDR101C, strain arx1, stronger effect = lower value 0.956 | locus YDR159W, strain sac3, stronger effect = lower value 0.908 | locus YDR162C, strain NBP2, stronger effect = lower value 0.843 | locus YDR297W, strain sur2, stronger effect = lower value 1.01 | locus YDR318W, strain mcm21, stronger effect = lower value 0.945 | locus YDR334W, strain swr1, stronger effect = lower value 1.05 | locus YDR335W, strain msn5, stronger effect = lower value 0.959 | locus YDR388W, stronger effect = lower value 1.02 | locus YDR502C, strain sam2, stronger effect = lower value 0.93 | locus YEL003W, strain gim4, stronger effect = lower value 0.938 | locus YEL037C, strain rad23, stronger effect = lower value 1.02 | locus YEL061C, strain CIN8 (second series), stronger effect = lower value 1.03 | locus YEL061C, strain CIN8, stronger effect = lower value 1.04 | locus YER015W, strain faa2, stronger effect = lower value 1.01 | locus YER016W, strain bim1, stronger effect = lower value 0.934 | locus YER110C, stronger effect = lower value 1.03 | locus YER111C, strain swi4, stronger effect = lower value 1.06 | locus YER155C, strain BEM2 (second series), stronger effect = lower value 1.07 | locus YER155C, strain BEM2, stronger effect = lower value 1.06 | locus YER167W, strain BCK2, stronger effect = lower value 1 | locus YFR010W, strain ubp6, stronger effect = lower value 1.01 | locus YGL086W, strain mad1, stronger effect = lower value 0.951 | locus YGL167C, strain pmr1, stronger effect = lower value 1.02 | locus YGL173C, strain kem1, stronger effect = lower value 0.904 | locus YGL227W, strain vid30, stronger effect = lower value 1.05 | locus YGL240W, strain doc1, stronger effect = lower value 0.918 | locus YGL248W, strain PDE1, stronger effect = lower value 0.952 | locus YGL253W, strain hxk2, stronger effect = lower value 0.963 | locus YGR078C, strain PAC10, stronger effect = lower value 0.877 | locus YGR135W, strain pre9, stronger effect = lower value 0.949 | locus YHR027C, strain rpn1, stronger effect = lower value 0.981 | locus YHR030C, strain SLT2, stronger effect = lower value 1.02 and 0.96 | locus YHR079C, strain IRE1 (second series), stronger effect = lower value 0.979 | locus YHR079C, strain IRE1, stronger effect = lower value 0.968 | locus YHR094C, strain hxt1, stronger effect = lower value 1.03 | locus YHR129C, strain ARP1, stronger effect = lower value 0.993 | locus YHR142W, strain chs7, stronger effect = lower value 0.946 | locus YHR200W, strain rpn10, stronger effect = lower value 1.01 | locus YIL066C, strain RNR3, stronger effect = lower value 0.913 | locus YIL073C, strain SPO22, stronger effect = lower value 1.01 | locus YIL125W, strain kgd1, stronger effect = lower value 1 | locus YIR030C, strain dcg1, stronger effect = lower value 0.999 | locus YJL092W, strain hpr5, stronger effect = lower value 1.02 | locus YJL095W, strain BCK1 (second series), stronger effect = lower value 1 | locus YJL095W, strain BCK1, stronger effect = lower value 0.861 and 1 | locus YJL115W, strain asf1, stronger effect = lower value 1.05 | locus YJL129C, strain trk1, stronger effect = lower value 0.946 | locus YJL134W, strain LCB3, stronger effect = lower value 1.03 | locus YJL154C, strain vps35, stronger effect = lower value 1.05 | locus YJL164C, strain tpk1, stronger effect = lower value 0.952 | locus YJL166W, strain qcr8, stronger effect = lower value 0.973 | locus YJL168C, strain set2, stronger effect = lower value 1.02 | locus YJL187C, strain SWE1 (second series), stronger effect = lower value 0.931 | locus YJL187C, strain SWE1, stronger effect = lower value 1.02

Source: PubChem BioAssay AID1159580 (chemical genetic matrix, 2015)
